Bioassay records as filed in PubChem BioAssay.
CRFBP-R2 block = antagonists of CRF-BP/CRF-R2 complex, primary screen, cell-based, HEK293, calcium dye fluorescence, uHTS. CRF-induced calcium fluorescence. inhibition, % at 11.8 µM. 350,000 tested, 0.59% active;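 active = inhibition of the ligand-induced calcium signal above about 50% at the single tested concentration, limit read from the data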
TMEM16A act = TMEM16A chloride channel activators or potentiators, primary screen, cell-based, HTS | 340,000 tested, 0.3% active | AID 623877, 2012 | Anoctamin-1 (Mus musculus), Q8BHY3 | HEK293 TMEM16A/YFP-H148Q/I152L, iodide quench fluorescence; stronger effect = lower value | B-score at 10 µM;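 active = fluorescence-ratio B-score plate-corrected deviation score at least 3 library SD below zero, with starting fluorescence score within 5 deviations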;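 note: channel opened by trigger with iodide after compound preincubation; score built on the fluorescence ratio of max minus min over baseline; more negative score means more quench and so TMEM16A activation or potentiation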
Target sequence (Q8BHY3 whole entry, looked up): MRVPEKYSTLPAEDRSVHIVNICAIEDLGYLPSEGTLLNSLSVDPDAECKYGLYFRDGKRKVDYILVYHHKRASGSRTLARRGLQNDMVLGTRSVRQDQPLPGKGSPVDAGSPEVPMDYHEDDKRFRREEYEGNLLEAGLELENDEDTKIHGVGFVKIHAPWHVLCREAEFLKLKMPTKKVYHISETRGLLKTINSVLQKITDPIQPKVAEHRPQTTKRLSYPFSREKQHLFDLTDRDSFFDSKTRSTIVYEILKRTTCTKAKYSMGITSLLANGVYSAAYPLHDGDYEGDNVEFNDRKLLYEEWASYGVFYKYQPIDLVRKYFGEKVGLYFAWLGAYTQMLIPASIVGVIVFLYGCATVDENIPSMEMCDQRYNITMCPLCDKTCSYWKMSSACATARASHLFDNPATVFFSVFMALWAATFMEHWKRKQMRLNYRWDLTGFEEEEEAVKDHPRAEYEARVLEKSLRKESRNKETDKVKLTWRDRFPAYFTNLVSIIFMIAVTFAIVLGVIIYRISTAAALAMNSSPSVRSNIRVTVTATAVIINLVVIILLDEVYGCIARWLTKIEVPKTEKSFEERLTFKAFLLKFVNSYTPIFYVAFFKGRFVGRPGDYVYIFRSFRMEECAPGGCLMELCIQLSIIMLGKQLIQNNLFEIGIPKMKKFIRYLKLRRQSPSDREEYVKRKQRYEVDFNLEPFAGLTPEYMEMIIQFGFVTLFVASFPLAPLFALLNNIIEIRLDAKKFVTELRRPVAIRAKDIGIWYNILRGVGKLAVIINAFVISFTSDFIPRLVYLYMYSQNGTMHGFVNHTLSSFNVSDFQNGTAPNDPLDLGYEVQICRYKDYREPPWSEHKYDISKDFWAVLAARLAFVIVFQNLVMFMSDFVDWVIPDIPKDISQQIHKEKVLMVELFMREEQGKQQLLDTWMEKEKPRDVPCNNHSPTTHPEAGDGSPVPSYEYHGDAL
RTF Ca sens act = cardiac RTF calcium sensitivity activators, primary screen, biochemical, IANBD-TnC fluorescence, EC20 calcium; AID 493008, 2010; 340,000 tested, 0.24% active; activation, % at 7.2 µM; IANBD-labeled TnC RTF fluorescence at EC20 calcium; 0% EC20 calcium, 100% full calcium; Troponin I, cardiac muscle (Homo sapiens) + Troponin T, cardiac muscle (Homo sapiens) + …;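 active = activation above the mean over all tested compounds plus 3 SD, cut at about 30% in these data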;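 note: rise in fluorescence read as greater calcium sensitivity of cardiac thin filaments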
CRFR2-BP ag = agonists of CRF-BP/CRF-R2 complex, primary screen, cell-based, HEK293, calcium dye fluorescence, uHTS. CRF-binding protein / CRF receptor 2 complex (human). calcium dye fluorescence (FLIPR); percent of saturating CRF peptide response. activation, % at 13.2 µM. 350,000 tested, 0.46% active;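 active = activation of at least 50%, plus an integration ratio under a set limit after plate pattern correction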;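 note: plate controls were neutral control wells without compound for no effect and CRF at EC100 for full effect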
TMEM16A inh = TMEM16A chloride channel inhibitors, primary screen, cell-based, HTS; Anoctamin-1 (Mus musculus), Q8BHY3; HEK293 TMEM16A/YFP iodide influx fluorescence, ionomycin; normalized B-score (activity score, 25-100; higher = stronger inhibition) at 10 µM; 310,000 tested, 1.2% active; AID 588511, 2011;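 active = ratio plate-corrected score three or more library SD toward inhibition, starting fluorescence score within five deviations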;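 note: score derived from kinetic fluorescence span divided by baseline fluorescence per well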
RTF Ca sens inh = cardiac RTF calcium sensitivity inhibitors, primary screen, biochemical, IANBD-TnC fluorescence, EC70 calcium; Troponin I, cardiac muscle (Homo sapiens) + Troponin T, cardiac muscle (Homo sapiens) + …; IANBD-labeled cardiac RTF, Ca2+ fluorescence; inhibition, % at 7.15 µM; 340,000 tested, 0.12% active; AID 493244, 2011;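 active = inhibition above the mean inhibition of all tested compounds plus 3 SD, cut at about 17% in these data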;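 note: assay run at fixed EC70 calcium of 1.6 mM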
An asterisk follows results filed as active; i = inactive; . = no result shown. In the library only some 2.4% were active in any assay of this set; here they are far more common.

SMILES	CRFBP-R2 block	TMEM16A act	RTF Ca sens act	CRFR2-BP ag	TMEM16A inh	RTF Ca sens inh
C=CCn1c(SCc2ccc(C(=O)Nc3nccs3)cc2)nnc1-c1ccc(C)c(Cl)c1	-17	i	2	3	25*	0
COc1ccccc1-c1ccc(/C=C2\C=CC(=O)O2)o1	-127	i	.	119*	i	.
COc1ccc(-n2c(-c3ccc(F)cc3)cnc2SCC(=O)NCc2ccco2)cc1	14	i	3	0	i	-13
Cc1ccc([C@@H]2C[C@H]3[C@@H](CN2S(=O)(=O)c2ccc(Cl)cc2)C(=O)C[C@@H](c2ccccc2)N3S(=O)(=O)c2ccc(C)cc2)cc1	4	.	.	-1	.	.
O=C(C1=NN(c2ccccc2)C2C(=O)N(c3ccc(Cl)cc3)C(=O)C12)c1ccccc1 (stereo not drawn)	-57	i	38*	48	i	-30
CCCCn1c(N)c(N(CCC(C)C)C(=O)c2cc(S(=O)(=O)N3CCOCC3)ccc2F)c(=O)[nH]c1=O	8	i	-7	2	i	-25
CCC(C)(C)C1CCC2(CC1)NC(CO)(CO)CO2 (stereo not drawn)	6	-4.9*	-6	-1	i	-2
Cc1cccn2cc(CCNC(=O)Cc3cccs3)nc12	-4	i	-5	0	i	3
O=c1c(Cl)c2oc3ccccc3nc-2c2ccccc12	-309	i	13	207*	i	-15
NS(=O)(=O)c1ccc(NC(=O)COC(=O)c2ncc(Cl)c(Cl)c2Cl)cc1	3	-5*	-5	0	.	-6
CSc1cccc(NC(=O)C2CCCN(S(=O)(=O)c3cnc[nH]3)C2)c1 (stereo not drawn)	-4	-12*	-5	1	.	-2
CCN(CC)CCOC(=O)c1ccc(NC(=O)c2ccc(Cl)c(S(=O)(=O)N3CCCCCC3)c2)cc1	-34	i	1	15	25*	4
COc1ccc(OC)c(N(CC(=O)Nc2ccc3c(c2)OCCO3)S(C)(=O)=O)c1	16	i	-3	-2	i	3
Cc1ccc(N2C(=O)c3cccc4c(N)ccc(c34)C2=O)c2cccnc12	-176	i	754*	201*	i	i
COCCNC(=O)CN(CC1CCCO1)C(=O)CCC(=O)Nc1ccccn1 (stereo not drawn)	57*	i	1	-1	i	-2
O=C(CCCN1C(=O)/C(=C\c2ccccc2)SC1=S)Nc1ccc(O)cc1C(=O)O	0	i	-2	0	i	3
Cc1cc(C)c(NC(=O)/C(=C/c2ccccc2)c2ccccc2)c(C)c1	67*	i	-5	0	i	-3
CSc1ccc(CN(C)C(=O)c2cccc(S(=O)(=O)NCc3ccccc3)c2)cc1	3	i	-1	0	100*	-6
CCCCn1c(N)c(N(CCC(C)C)C(=O)Cc2ccc(S(=O)(=O)N3CCOCC3)s2)c(=O)[nH]c1=O	100*	i	9	6	i	-27
COc1ccc(C(=O)Cn2nnc(-c3ccccc3NC(=O)c3ccco3)n2)cc1	7	-11*	-7	2	i	-6
COc1ccc(N2CCN(CCCn3ccc(NC(=O)OCc4ccccc4)nc3=O)CC2)cc1	9	.	.	0	.	.
O=C(O)c1ccccc1-c1ccc(/C=C2\SC(=O)N(c3ccccc3)C2=O)o1	-16	i	19	0	i	-15
CCCCCCn1c(=O)c(F)cn(Cc2ccc(OC)c([N+](=O)[O-])c2)c1=O	59*	i	2	-2	i	-21
O=C(CCc1ccccc1)NCCc1ccc(F)cc1	6	i	6	0	i	0
CC(C)(C)c1cc(C(=O)O)nn1-c1ccccc1	68*	i	5	0	i	-3
SMILES	CRFBP-R2 block	TMEM16A act	RTF Ca sens act	CRFR2-BP ag	TMEM16A inh	RTF Ca sens inh
COc1ccc(COC(=O)CNC(=O)C2CCCCC2)cc1F	-9	i	4	-5	.	-1
COc1ccc(Oc2ccc(C(F)(F)F)cc2NC(=O)c2ccc(OC)cc2)cc1	52*	i	-1	6	i	-6
CN(C(=O)CCc1nc2ccccc2c(=O)[nH]1)C1CCS(=O)(=O)C1 (stereo not drawn)	-1	i	-1	0	.	-3
COc1cccc(NC(=O)Cn2c3ccccc3c3nc4n(c(=O)c32)CCCS4)c1	12	-52*	5	-2	i	-7
COC(=O)Cc1ccc(NC(=S)NCc2cccc(OC)c2)cc1	15	i	0	-3	i	-7
CCOc1ccc(S(=O)(=O)n2c(C)nc3ccccc32)cc1	-4	i	-2	1	i	-10
Cc1c(C(=O)NCc2ccc(S(N)(=O)=O)cc2)oc2ccc(Cl)cc12	35	i	.	0	i	.
CCC1CCCCN1S(=O)(=O)c1ccc(C(=O)Nc2nnc(C3CC3)o2)cc1 (stereo not drawn)	11	i	0	0	i	-7
Cc1ccc(-n2cc(C(=O)c3cc(Cl)ccc3O)cc(C#N)c2=O)cc1	26	i	8	12	25*	11
Cc1cccc(C)c1Nc1nnc(SC(C)C(=O)Nc2c(C)n(C)n(-c3ccccc3)c2=O)s1 (stereo not drawn)	8	i	-4	-2	i	-2
CC(NC(=O)Cc1ccccc1)c1nc2ccccc2[nH]1 (stereo not drawn)	6	i	1	0	i	4
Nc1cccc(Oc2c(F)c(F)c(Oc3cccc(N)c3)c(F)c2F)c1	28	i	.	-1	i	.
C/C(=N\NC(=O)c1ccccc1NC(=O)c1ccc(Cl)cc1)c1ccncc1	72*	i	-5	1	i	-2
CC(C(=O)Nc1ccc(F)cc1Cl)N1CCN(S(=O)(=O)c2cccs2)CC1 (stereo not drawn)	9	-21*	-2	1	.	-1
CCCc1cc(C(=O)N(C)CC(=O)Nc2ccc(OCC)c(OCC)c2)sc1C	2	i	0	-5	i	-4
CCOC(=O)c1c(-c2ccccc2)csc1NC(=O)/C(C#N)=C/c1ccc(O)c(OC)c1	-216	i	47*	198*	i	-56
Oc1ccccc1N=Cc1c(O)ccc2ccccc12	-113	i	3	123*	.	-26
O=C(NC(=S)Nc1ccccc1)c1cc(-c2ccccc2)nc2ccccc12	-16	i	-3	5	i	-8
COc1ccc2nc(SCC(=O)Nc3ccc4sc(C)nc4c3)c(C#N)cc2c1	17	i	0	0	i	-4
